Inconclusive results are not listed. Unmarked numbers belong to inactive results. Activity calls are given as the source filed them. Calls follow the shape of the dose curve; as a rule, active = well fitted cell-killing curve with a large enough effect; inconclusive = small, poorly fitted or top-dose-only effect, or effect the other way; inactive = no such curve, though single readings can be large or run the other way.
Assay: Quantitative High-Throughput drug screen in 47 multiple myeloma cell lines against the NCATS MIPE library collection: KMM1_JCRB cell viability assay (AID 1918960); also: nearly all actives have a fitted effect of over 30% in size;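 as to viability (% of DMSO): 100% = DMSO-treated cells and 0% = medium-only wells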
Conditions: KMM1 myeloma viability, CellTiter-Glo ATP luminescence, 48 h; series mostly up to 45.8 µM; viability (% of DMSO): at the top concentration
Summary of the method: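 ATP readout (CellTiter-Glo), 48 h drug incubation, 37 °C/5% CO2, 500 cells per well; normalisation to DMSO (100%) and media-only (0%) controls.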
Potency is read from the fitted curve at half-maximal effect.

Row | Structure (SMILES) | Potency | viability (% of DMSO)
1 | Cc1cc(Nc2nc(N[C@@H](C)c3ccc(F)cc3)c(C#N)cc2F)n[nH]1 | 1870 nM (active) | 
2 | CC(C)Nc1cc(C(F)(F)F)cc2nc(NC(=O)c3cccnc3)nn12 |  | 82.7%
3 | CC(C)c1cc(-c2n[nH]c(=O)n2-c2ccc3c(ccn3C)c2)c(O)cc1O | 37.2 nM (active) | 
4 | Nc1nccc(Oc2ccc(NC(=O)c3c[nH]cc(-c4ccc(F)cc4)c3=O)cc2F)c1Cl | 2960 nM (active) | 
5 | COc1cc(-c2nn(C3CCC(N4CCN(C(C)=O)CC4)CC3)c3ncnc(N)c23)ccc1NC(=O)c1cc2ccccc2n1C (centres undefined) | 372 nM (active) | 
6 | Clc1cccc(-c2nnnn2Cc2cccnc2)c1Cl |  | 81.9%
7 | CNC(=O)c1ccc(-c2cnc3ncc(Cc4ccc5ncccc5c4)n3n2)cc1F |  | 99.4%
8 | CCNC(=O)Nc1ccc2ncc(Nc3ccc(C)cc3)nc2n1 | 2640 nM (active) | 
9 | COc1ccc2c(c1)CC[C@@H](CN(C)CC(=O)O)[C@H]2c1ccccc1 | 1320 nM (active) | 
10 | Cc1cn2cc(C(=O)N(C)CCO)cc(N[C@@H]3CCOc4cccc(C)c43)c2n1 |  | 84.8%
11 | NC(=O)c1c(OCc2c(F)cc(Br)cc2F)nsc1NC(=O)NCCCCN1CCCC1 |  | 116%
12 | CC1(C)CC(=O)c2c(C(F)(F)F)nn(-c3ccc(C(N)=O)c(NC4CCC(OC(=O)CN)CC4)c3)c2C1 (centres undefined) | 132 nM (active) | 
13 | C=CC(=O)Nc1cccc(Oc2nc(Nc3ccc(N4CCN(C)CC4)cc3)ncc2Cl)c1 | 9350 nM (active) | 
14 | C[C@]12CC[C@H](O)CC1=CCC1C2CC[C@]2(C)C(n3cnc4ccccc43)=CCC12 (some centres undefined) |  | 99.6%
